The full ranking holds about 1,100 compounds; the median of “Renilla luciferase signal (cell health) relative to plate median” is about 0.97, and the highest 2% start at about 1.6. The full list was thinned out, with the highest values kept by preference.
System: HEK293T (UBE3A T485A transfected, BAR Wnt reporter)
Assay: Renilla luciferase signal (cell health) relative to plate median (fold (linear ratio)); higher = higher Renilla signal
Conditions: 24 h
Method in brief: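 Each value averages four biological replicates in HEK293T cells grown at 4500 cells/well in DMEM with 10% FBS at 37°C and 5% CO2. The cells were transfected with a BAR firefly luciferase Wnt reporter, TK-Renilla and an expression plasmid, then four hours later robotically treated with the chemicals at 0.01–100 uM for 24 h. Dual-Glo luciferase signals were median-centred per plate, with the firefly/Renilla ratio reported as Wnt activity and raw Renilla as cell health.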

Row | Compound | Renilla luciferase signal (concentration: 0.1 uM) | Renilla luciferase signal (concentration: 1 uM) | Renilla luciferase signal (concentration: 10 uM) | Renilla luciferase signal (concentration: 100 uM) | Renilla luciferase signal (concentration: 0.01 uM)
1 | N[C@@H](Cc1cc(I)c(Oc2ccc(O)c(I)c2)c(I)c1)C(=O)O [3,5,3'-Triiodothyronine] | 0.904 | 1.24 | 2.47 | 2.22 | –
2 | CCCCN1C(=O)[C@@H]([C@H](O)C2CCCCC2)NC(=O)C12CCN(Cc1ccc(Oc3ccc(C(=O)O)cc3)cc1)CC2.Cl [Aplaviroc hydrochloride] | 0.995 | 1.01 | 1.04 | 2.23 | –
3 | CCCCCCCCC(=O)O [Nonanoic acid] | 0.743 | 0.854 | 0.901 | 0.975 | –
4 | Cc1ccc(N)cc1O [5-Amino-2-methylphenol] | 1 | 1.22 | 1.28 | 1.78 | –
5 | CN(C)[C@@H]1C(O)=C(C(N)=O)C(=O)[C@@]2(O)C(O)=C3C(=O)c4c(O)cccc4[C@@](C)(O)[C@H]3C[C@@H]12 [Tetracycline] | 0.672 | 0.805 | 0.694 | 1.7 | –
6 | CCCCC(CC)CO (stereo not drawn) [2-Ethyl-1-hexanol] | 0.758 | 0.775 | 0.504 | 1.25 | –
7 | CC=Cc1ccc(O)c(OC)c1 [Isoeugenol] | 0.954 | 1.01 | 0.993 | 0.945 | –
8 | O=C([O-])c1[nH]n(-c2ccc(S(=O)(=O)[O-])cc2)c(=O)c1/N=N/c1ccc(S(=O)(=O)[O-])cc1.[Na+].[Na+].[Na+] [FD&C Yellow 5] | 1.1 | 1.15 | 1.15 | 0.999 | –
9 | CN(C)CCCN1c2ccccc2Sc2ccc(Cl)cc21.Cl [Chlorpromazine hydrochloride] | 1.17 | 1.23 | 1.24 | 0.575 | –
10 | O=C(O)c1cccc(N(Cc2cccnc2)c2ccc(OC(F)F)c(OC(F)F)c2)c1 | 1.15 | 1.14 | 1.24 | 0.322 | –
11 | CN(C)C(=O)C1(N2CCCCC2)CCN(CC[C@@]2(c3ccc(Cl)c(Cl)c3)CN(C(=O)c3ccccc3)CCO2)CC1 | 0.903 | 0.888 | 0.664 | 0.0169 | –
12 | O=C1OC(=O)C2C3C=CC(C3)C12 (configuration not stated) [2-Norbornene-5,6-dicarboxylic anhydride] | 0.885 | 0.853 | 0.966 | 1.39 | –
13 | COc1cc(C=O)ccc1O [4-Hydroxy-3-methoxybenzaldehyde] | 0.805 | 0.833 | 0.848 | 0.902 | –
14 | O=C(O)CC(O)(CC(=O)O)C(=O)O [Citric acid] | 0.965 | 0.981 | 1.13 | 1.46 | –
15 | CCOCCOCCO [2-(2-Ethoxyethoxy)ethanol] | 0.939 | 1.02 | 0.906 | 1.17 | –
16 | CN(C)[C@@H]1C(O)=C(C(N)=O)C(=O)[C@@]2(O)C(O)=C3C(=O)c4c(O)cccc4[C@@](C)(O)[C@H]3[C@H](O)[C@@H]12.Cl [Oxytetracycline hydrochloride] | 0.959 | 1.35 | 2.28 | 0.903 | –
17 | O=C(O)c1cccc(C(=O)O)c1 [1,3-Benzenedicarboxylic acid] | 1.04 | 1.04 | 1.06 | 1.35 | –
18 | Cl.Nc1ccn([C@@H]2O[C@H](CO)[C@@H](O)[C@@H]2O)c(=O)n1 [Cytarabine hydrochloride] | 0.829 | 0.907 | 0.626 | 0.809 | –
19 | O=c1ccn(C2OC(COP(=O)(O)OP(=O)(O)OP(=O)(O)O)C(O)C2O)c(=O)[nH]1 (configuration not stated) | 0.813 | 0.949 | 0.922 | 2.08 | 0.681
20 | O=C1OC(c2ccc(O)cc2)(c2ccc(O)cc2)c2ccccc21 [Phenolphthalein] | 1.1 | 1.09 | 1.15 | 0.0287 | –

Row | Compound | Renilla luciferase signal (concentration: 0.1 uM) | Renilla luciferase signal (concentration: 1 uM) | Renilla luciferase signal (concentration: 10 uM) | Renilla luciferase signal (concentration: 100 uM) | Renilla luciferase signal (concentration: 0.01 uM)
21 | O=C(O)Cc1cc(I)c(Oc2cc(I)c(O)c(I)c2)c(I)c1 [Tetrac] | 1.07 | 1.06 | 1.11 | 1.28 | –
22 | [Cl-].[Li+] | 1.03 | 0.97 | 0.953 | 1.14 | 0.945
23 | CN(C)C(=O)Nc1ccc(Cl)c(Cl)c1 [Diuron] | 1.11 | 1.06 | 0.951 | 0.328 | 0.747
24 | CN(Cc1cnc2nc(N)nc(N)c2n1)c1ccc(C(=O)N[C@@H](CCC(=O)O)C(=O)O)cc1 [Methotrexate] | 0.13 | 0.0382 | 0.0865 | 0.087 | –
25 | Cn1c(=O)c2c(ncn2C)n(C)c1=O [Caffeine] | 0.946 | 0.966 | 0.989 | 1.67 | 1.18
26 | Cc1cc(SC2=C(O)C[C@@](CCc3ccc(N)cc3)(C(C)C)OC2=O)c(C(C)(C)C)cc1CO | 0.926 | 1.01 | 0.952 | 0.324 | –
27 | CCCCCCCC(=O)OC [Methyl octanoate] | 1.03 | 0.911 | 1.04 | 1.61 | –
28 | O=C(CCCCCCCCc1cccnc1)N1CCC(C=C(c2ccccc2)c2ccccc2)CC1 | 0.898 | 0.875 | 0.939 | 0.0905 | –
29 | Cc1ncc([C@@H](CCCCCCc2ccc3c(n2)NCCC3)CC(=O)O)cn1 | 0.747 | 0.794 | 0.796 | 0.82 | –
30 | CC(=O)S[C@H](C(=O)N[C@H]1Cc2ccccc2[C@H]2CCC[C@@H](C(=O)O)N2C1=O)C(C)C [Ilepatril] | 0.879 | 0.836 | 0.857 | 1.53 | –
31 | NC(=O)N(O)[C@@H]1C=C[C@H](Oc2cccc(Oc3ccc(F)cc3)c2)C1 | 1.08 | 0.968 | 1.14 | 0.801 | –
32 | C[C@]12CC[C@@H]3c4ccc(O)cc4C[C@@H](CCCCCCCCCS(=O)CCCC(F)(F)C(F)(F)F)[C@H]3[C@@H]1CC[C@@H]2O (stereo partly drawn) [Fulvestrant] | 1.07 | 1.04 | 1.09 | 0.48 | –
33 | C=CCCCCCCCCC(=O)O [10-Undecenoic acid] | 0.947 | 0.883 | 0.917 | 1.16 | –
34 | C#C[C@]1(O)CC[C@H]2[C@@H]3CCC4=CC(=O)CC[C@@H]4[C@H]3CC[C@@]21C [Norethindrone] | 0.942 | 0.982 | 0.94 | 0.294 | –
35 | OCCC(F)(F)C(F)(F)C(F)(F)C(F)(F)C(F)(F)C(F)(F)C(F)(F)C(F)(F)F [1,1,2,2-Tetrahydroperfluoro-1-decanol] | 0.4 | 0.824 | 0.813 | 1.27 | –
36 | Cn1cnc([N+](=O)[O-])c1Sc1ncnc2nc[nH]c12 [Azathioprine] | 0.939 | 0.983 | 0.605 | 0.0481 | –
37 | CC(C(C)N1CC(=O)NC(=O)C1)N1CC(=O)NC(=O)C1 (configuration not stated) | 0.674 | 0.785 | 0.383 | 0.396 | 0.735
38 | COC(=O)CSc1cc(/N=c2\sc(=O)n3n2CCCC3)c(F)cc1Cl [Fluthiacet-methyl] | 0.995 | 1.1 | 1 | 1.21 | 1.03
39 | O=[N+]([O-])c1ccc([O-])cc1.[Na+] [Sodium 4-nitrophenolate] | 0.98 | 0.86 | 0.924 | 0.669 | –
40 | Cc1cccc(Nc2cc(Cl)nc(SCC(=O)O)n2)c1C [Pirinixic acid] | 0.799 | 0.871 | 0.861 | 1.71 | –

Row | Compound | Renilla luciferase signal (concentration: 0.1 uM) | Renilla luciferase signal (concentration: 1 uM) | Renilla luciferase signal (concentration: 10 uM) | Renilla luciferase signal (concentration: 100 uM) | Renilla luciferase signal (concentration: 0.01 uM)
41 | CCCCCCCC(=O)O [Octanoic acid] | 0.834 | 0.792 | 0.83 | 1.09 | –
42 | C#CCOC(=O)[C@@H](C)Oc1ccc(Oc2ncc(Cl)cc2F)cc1 [Clodinafop-propargyl] | 1.11 | 1.04 | 1.01 | 0.269 | 0.926
43 | CN(C)CCCN(C)CCCN(C)C [2,6,10-Trimethyl-2,6,10-triazaundecane] | 0.932 | 0.811 | 0.918 | 0.932 | –
44 | C=CCc1cc(S(=O)(=O)c2ccc(O)c(CC=C)c2)ccc1O [4,4'-Sulfonylbis[2-(prop-2-en-1-yl)phenol]] | 1 | 1.11 | 1.34 | 0.0284 | –
45 | CCOCCOCCOCCO [2-[2-(2-Ethoxyethoxy)ethoxy]ethanol] | 0.893 | 0.862 | 0.833 | 0.954 | –
46 | CCCCOC(=O)c1ccc(O)cc1 [Butylparaben] | 0.848 | 0.85 | 0.756 | 0.258 | –
47 | COc1ccc2c(c1)c(CC(=O)O)c(C)n2C(=O)c1ccc(Cl)cc1 [Indomethacin] | 1.09 | 1.15 | 1.17 | 0.248 | –
48 | Nc1ccc(S(=O)(=O)c2ccc(N)cc2)cc1 [Dapsone] | 1.03 | 1.07 | 1.2 | 1.03 | –
49 | CCCCOC(=O)[C@@H](C)Oc1ccc(Oc2ccc(C(F)(F)F)cn2)cc1 [Fluazifop-P-butyl] | 1.18 | 1.05 | 1.22 | 0.693 | 1.25
50 | COc1c(Cl)ccc(Cl)c1C(=O)O [Dicamba] | 1.05 | 1.14 | 1.04 | 1.52 | 1.07
51 | CN(C)[C@@H]1C(O)=C(C(N)=O)C(=O)[C@@]2(O)C(O)=C3C(=O)c4c(O)cccc4[C@@](C)(O)[C@H]3[C@H](O)[C@@H]12.O.O [Oxytetracycline dihydrate] | 0.636 | 0.879 | 0.861 | 0.964 | 0.781
52 | CN(C)CCOC(c1ccccc1)c1ccccc1.Cl [Diphenhydramine hydrochloride] | 0.825 | 0.842 | 0.836 | 0.491 | –
53 | CCN(CC)CCOc1ccc(C(=C(Cl)c2ccccc2)c2ccccc2)cc1.O=C(O)CC(O)(CC(=O)O)C(=O)O [Clomiphene citrate (1:1)] | 0.837 | 0.85 | 0.818 | 1.02 | –
54 | CC(=O)Nc1ccc(O)cc1 [Acetaminophen] | 0.68 | 0.735 | 0.812 | 1.3 | –
55 | CCN(CC)CCNc1ccc(CNC=O)c2sc3ccc(OC)cc3c(=O)c12 | 0.886 | 0.626 | 0.193 | 0.0173 | –
56 | CCCCCCCCCCCC(=O)OC [Methyl dodecanoate] | 0.884 | 0.792 | 0.85 | 0.89 | –
57 | O=C(Nc1ccc(Cl)cc1)Nc1ccc(Cl)c(Cl)c1 [Triclocarban] | 1 | 0.895 | 0.408 | 0.021 | –
58 | CCc1c(C(=O)NN2CCCCC2)nn(-c2ccc(Cl)cc2Cl)c1-c1ccc(Br)cc1 [Surinabant] | 1.06 | 1.07 | 0.127 | 0.363 | –
